The results in this text go back to the OligoGym collection.
Also: reference of the scale not given here.

The target of one test is RGS9. The experiment in a line: pooled miR-30 sensor sort-seq; sequence = guide strand. Conditions: shRNA.
As for TTGCCATCTATGTTGATCCAGC, the sensor-assay potency score (higher = more potent) is -0.689.
As to TTCCTTTTCATATTCTTCCAAA, the sensor-assay potency score (higher = more potent) is -0.756.
In the case of TTTTTGACAGCAACGACTGTTT, the sensor-assay potency score (higher = more potent) is -0.217.
With TGACTTTGGACTGATCTCCATA, the sensor-assay potency score (higher = more potent) is -0.742.
Still for that read-out and setting: for TTTCTTTTTGATATTTCGCTTG the value was -0.178; for TTGCAGAACATCACTTCCTGTC, 0.603.
TTGAGAATGAGATTCTTGGGGT yielded a sensor-assay potency score (higher = more potent) of 0.816.
Turning to TTCTTTTTGATATTTCGCTTGG, the sensor-assay potency score (higher = more potent) was -0.579.
The same measure, in the same setting: for TTTACCTTGACTTCATTCGGAT the value was 0.0975.

A further test addresses RHBDL3. The description is as above. Conditions: shRNA.
For AAACTGATCAAACAGGACTTTC, the sensor-assay potency score (higher = more potent) is -1.76.
Same read-out and setting: for AAATCCACCACAGTGACTGGTC the value was 0.238; for TAATGTAGCCTGTGTTCCCAGG, -0.768.
The sequence TTAGGCTGACAAAATCCTGGTA returned a sensor-assay potency score (higher = more potent) of 0.00913.
In the case of TGATCAAACAGGACTTTCCAGT, the sensor-assay potency score (higher = more potent) was -0.423.
Still for that read-out and setting: for TTGCCTGTGCTAATGTAGCCTG the value was -0.542.
Regarding TTGAACTGGCACTTCATGCCTG, the sensor-assay potency score (higher = more potent) was 0.341.
Regarding ATCCGCAGCAGCTTGAACTGGC, the sensor-assay potency score (higher = more potent) is -0.0826.
For the sequence TAGGCTGACAAAATCCTGGTAG, the sensor-assay potency score (higher = more potent) worked out at 0.858.
Consider TGTCATAGTACCACTTGCGGTC, for which the sensor-assay potency score (higher = more potent) is -0.531.
TGAACTGGCACTTCATGCCTGA displayed a sensor-assay potency score (higher = more potent) of 0.0699.
Turning to TAGCTGTCATAGTACCACTTGC, the sensor-assay potency score (higher = more potent) is -0.706.

The target of another test is RHOF. The test is described as above. As to conditions: shRNA.
TAGCAGATGAGCACGAGGTGGG returned a sensor-assay potency score (higher = more potent) of 0.0207.
Still for that read-out and setting: the same measure for TTCAGCTCCTTCCTGCCCGGAC: -0.816; for TAGAGAGCAGCTCGGATCTGTT: -0.736.
On to TACTTCTCGAACACCGATGGGG, for which the sensor-assay potency score (higher = more potent) came to 0.0393.
On to TAGGTGATGGGCTCCAGCTGGG, for which the sensor-assay potency score (higher = more potent) was -0.461.
With ATGAGCAGCGAGGTCTTGCCGC, the sensor-assay potency score (higher = more potent) is -1.07.
With TAGTCTTCTTGCCCGGCCGTGT, the sensor-assay potency score (higher = more potent) is -1.09.
TTCCTCAGGTCTGTCTTGCAGC: the sensor-assay potency score (higher = more potent) is -0.598.
The same measure, in the same setting: the same measure for TTGATGAGGACGTTGTCGTAGC: 0.173.
Regarding AAACTTGGCGGAACATTCCAGG, the sensor-assay potency score (higher = more potent) was -0.805.
Consider TCCAGGTAGAGAGCAGCTCGGA, for which the sensor-assay potency score (higher = more potent) is -1.54.
Consider TTGCTGCCAACGGTCACGCTGG, for which the sensor-assay potency score (higher = more potent) is -0.873.

The target of the next test is RHOH. The test is described as above. As to conditions: shRNA.
TTGATGGAGAAGAGCCTCCTTC: the sensor-assay potency score (higher = more potent) was -0.911.
Turning to TGTTCTCGTACACTGTGGGCTT, the sensor-assay potency score (higher = more potent) was -0.393.
For TTCTGAAGGCGTCATTGCCGGC, the sensor-assay potency score (higher = more potent) was -1.35.
The same measure, in the same setting: the same measure for AAGCGCACCAACAGAGAGGTTT: -0.535; for TTCCATGGCATTGACGCAGGAG: 0.27.
Turning to TTGTAGAGTGTAGTTAGTGAAA, the sensor-assay potency score (higher = more potent) was -1.62.
The sequence TTCACTTGTAGAGTGTAGTTAG showed a sensor-assay potency score (higher = more potent) of 0.0342.
